# Assay results reported in the supplement of paper PMC9262897, “Low-cost anti-mycobacterial drug discovery using engineered E. coli” (Nature Communications, 2022).
# Counter-ions that a name gives are not always drawn. ± gives the standard deviation of the averaged measurements.
# System: E. coli TESEC Mtb Alr
# Assay: growth (OD600 after 10 h); higher = more growth (less inhibition)
# Conditions: arabinose 1000000 nM; compound 0.1 mM; raw OD600 reference: median of DMSO wells 0.193, cell-free background 0.041
# Description: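 TESEC Mtb Alr E. coli, or the Alr+ wild-type control, in 384-well plates with Prestwick library compounds at 0.1 mM and 1% DMSO, across arabinose induction levels of 1E3 to 1E7 nM. Growth is read as OD600 after 10 h at 37 °C in triplicate biological replicates.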
row,SMILES,growth
1,COc1ncnc(NS(=O)(=O)c2ccc(N)cc2)c1OC [Sulfadoxine],0.174 ± 0.007
2,c1ccc(C2CN3CCSC3=N2)cc1 (centres undefined) [Tetramisole hydrochloride],0.176 ± 0.0046
3,CCCC1O[C@@H]2C[C@H]3[C@@H]4CCC5=CC(=O)C=C[C@]5(C)[C@H]4[C@@H](O)C[C@]3(C)[C@]2(C(=O)CO)O1 (some centres undefined) [Budesonide],0.112 ± 0.0012
4,COc1cc2ncnc(Nc3ccc(F)c(Cl)c3)c2cc1OCCCN1CCOCC1 [Gefitinib],0.161 ± 0.0089
5,"C[C@H]1C[C@@H]2[C@H]([C@@H](O)C[C@@]3(C)[C@H]2CC[C@]3(O)C(=O)CO)[C@@]2(C)C=CC(=O)C=C12 [Methylprednisolone, 6-alpha]",0.116 ± 0.0032
6,C[C@@H](O)[C@H]1C(=O)N2C(C(=O)O)=C(SCCNC=N)C[C@H]12 [Imipenem],0.174 ± 0.0056
7,CC(=O)Oc1ccccc1C(=O)Nc1ncc([N+](=O)[O-])s1 [Nitazoxanide],0.0434 ± 0.0042
8,CC[C@H](C)[C@H](N)C1=N[C@H](C(=O)N[C@@H](CC(C)C)C(=O)N[C@H](CCC(=O)O)C(=O)N[C@H](C(=O)N[C@H]2CCCCNC(=O)[C@H](CC(N)=O)NC(=O)[C@@H](CC(=O)O)NC(=O)[C@H](Cc3cnc[nH]3)NC(=O)[C@@H](Cc3ccccc3)NC(=O)[C@H]([C@@H](C)CC)NC(=O)[C@@H](CCCN)NC2=O)[C@@H](C)CC)CS1 [Bacitracin],0.176 ± 0.0086
9,c1ccc([C@H]2CN3CCSC3=N2)cc1 [Levamisole hydrochloride],0.186 ± 0.0053
10,"CN(Cc1cnc2nc(N)nc(N)c2n1)c1ccc(C(=O)N[C@@H](CCC(=O)O)C(=O)O)cc1 (racemic) [Amethopterin (R,S)]",0.14 ± 0.0075
11,CCOC(=O)C1=C[C@]2(CC)CCCN3CCc4c(n1c1ccccc41)[C@@H]32 [Vinpocetine],0.145 ± 0.005
12,COc1ccccc1O [Guaiacol],0.203 ± 0.012
13,CC(=O)Oc1ccccc1C(=O)O [Acetylsalicylic acid],0.19 ± 0.01
14,C[C@]12CC[C@@H]3c4ccc(O)cc4C[C@@H](CCCCCCCCC[S+]([O-])CCCC(F)(F)C(F)(F)F)[C@H]3[C@@H]1CC[C@@H]2O (some centres undefined) [Fulvestrant],0.179 ± 0.012
15,CC(=O)O[C@H]1C[C@@H]2CC[C@@H]3[C@H](CC[C@@]4(C)[C@H]3C[C@H]([N+]3(C)CCCCC3)[C@@H]4OC(C)=O)[C@@]2(C)C[C@@H]1N1CCCCC1 [Vecuronium bromide],0.0518 ± 0.0023
16,NS(=O)(=O)c1cc(C2(O)NC(=O)c3ccccc32)ccc1Cl (centres undefined) [Chlorthalidone],0.168 ± 0.003
17,CC[C@H]1OC(=O)[C@H](C)[C@@H](O[C@H]2C[C@@](C)(OC)[C@@H](O)[C@H](C)O2)[C@H](C)[C@@H](O[C@@H]2O[C@H](C)C[C@H](N(C)C)[C@H]2O)[C@](C)(O)C[C@@H](C)CN(C)[C@H](C)[C@@H](O)[C@]1(C)O [Azithromycin],0.03993 ± 0.00025
18,CC(=O)N(CC(O)CN(C(C)=O)c1c(I)c(C(=O)NCC(O)CO)c(I)c(C(=O)NCC(O)CO)c1I)c1c(I)c(C(=O)NCC(O)CO)c(I)c(C(=O)NCC(O)CO)c1I (centres undefined) [Iodixanol],0.177 ± 0.0052
19,CN1CCN2c3ccccc3Cc3ccccc3C2C1 (centres undefined) [Mianserine hydrochloride],0.142 ± 0.011
20,Clc1ccc2nsnc2c1NC1=NCCN1 [Tizanidine HCl],0.185 ± 0.0059
21,CC(=O)[C@H]1CC[C@H]2[C@@H]3CCC4=CC(=O)CC[C@]4(C)[C@H]3CC[C@]12C [Progesterone],0.117 ± 0.0027
22,C#Cc1cccc(Nc2ncnc3cc(OCCOC)c(OCCOC)cc23)c1 [Erlotinib],0.146 ± 0.0076
23,Nc1cc(-c2ccncc2)c[nH]c1=O [Amrinone],0.188 ± 0.0077
24,COc1cc2nc(N3CCN(C(=O)C4COc5ccccc5O4)CC3)nc(N)c2cc1OC (centres undefined) [Doxazosin mesylate],0.04047 ± 5.8e-05
25,CN1CCN(CCCN2c3ccccc3Sc3ccc(S(=O)(=O)N(C)C)cc32)CC1 [Thioproperazine dimesylate],0.106 ± 0.0049
26,O=c1[nH]c(=O)n([C@H]2C[C@H](O)[C@@H](CO)O2)cc1C(F)(F)F [Trifluridine],0.082 ± 0.0069
27,COc1ccc2cc(CCC(C)=O)ccc2c1 [Nabumetone],0.109 ± 0.0058
28,CCN(CC)CCNC(=O)c1cc(Br)c(N)cc1OC [Bromopride],0.181 ± 0.006
29,"O=C1C(O)=C(O)C(=O)C(O)=C1O [Tetrahydroxy-1,4-quinone hydrate]",0.1568 ± 0.0015
